According to article PMC8384837, “Expanding the binding specificity for RNA recognition by a PUF domain”:

Columns and labels:
Experiment in all cases: yeast three-hybrid, YBZ-1, SC-Leu-His + 0.5 mM 3-AT, 4 days
Details in all cases: tags: N-Gal4 AD-HA kept; label: inside an RPR1-promoter hybrid RNA with tandem MS2 sites; ssRNA
[1] = target: PUM1 PUF domain R7-LHG (Homo sapiens, UniProt Q14671 828-1176, S1079L;N1080H;E1083G)
Outline: (§1)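 The interaction score is the log change in how often each variant appears, from input to selection. Frequencies came from PCR-amplified, Illumina-sequenced repeat regions of Pumilio-1 PUF domain libraries grown in strain YBZ-1 (LexA–MS2 coat fusion, HIS3 reporter) alongside matching RNA elements. Input plates were SC-Leu and selection plates were SC-Leu-His + 0.5 mM 3-AT, each for four days, and the log2 calculation used a pseudocount of 1 where a variant was absent.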

[2] = target: PUM1 PUF domain R1-NKK (Homo sapiens, UniProt Q14671 828-1176, S863N;R864K;Q867K)
Outline: as §1

[3] = target: PUM1 PUF domain R5-RYV (Homo sapiens, UniProt Q14671 828-1176, C1007R;R1008Y;Q1011V)
Outline: as §1

[4] = target: PUM1 PUF domain R5-QCC (Homo sapiens, UniProt Q14671 828-1176, C1007Q;R1008C;Q1011C)
Outline: as §1

[5] = target: PUM1 PUF domain R4-CPT (Homo sapiens, UniProt Q14671 828-1176, N971C;H972P;Q975T)
Outline: as §1

[6] = target: PUM1 PUF domain R4-ANY (Homo sapiens, UniProt Q14671 828-1176, N971A;H972N;Q975Y)
Outline: as §1

[7] = target: PUM1 PUF domain R8-RYA (Homo sapiens, UniProt Q14671 828-1176, N1122R;Q1126A)
Outline: as §1

[8] = target: T1, PUM1 PUF domain R6-SWR (Homo sapiens, UniProt Q14671 828-1176, N1043S;Y1044W;Q1047R)
T1 sequence: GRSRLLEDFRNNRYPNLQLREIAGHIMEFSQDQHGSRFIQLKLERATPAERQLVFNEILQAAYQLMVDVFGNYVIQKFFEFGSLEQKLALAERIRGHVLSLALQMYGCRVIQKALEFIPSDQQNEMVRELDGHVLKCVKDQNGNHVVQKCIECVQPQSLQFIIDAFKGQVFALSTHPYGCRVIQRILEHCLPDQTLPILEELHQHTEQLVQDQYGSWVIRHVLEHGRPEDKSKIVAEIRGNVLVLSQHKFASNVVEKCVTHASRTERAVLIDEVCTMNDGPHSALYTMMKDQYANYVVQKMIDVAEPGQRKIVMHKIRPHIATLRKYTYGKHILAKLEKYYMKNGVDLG
Outline: as §1

[9] = target: PUM1 PUF domain R3-LRT (Homo sapiens, UniProt Q14671 828-1176, C935L;Q939T)
Outline: as §1

[10] = target: PUM1 PUF domain R3-GFP (Homo sapiens, UniProt Q14671 828-1176, C935G;R936F;Q939P)
Outline: as §1

[11] = target: PUM1 PUF domain R3-CPT (Homo sapiens, UniProt Q14671 828-1176, R936P;Q939T)
Outline: as §1

[12] = target: PUM1 PUF domain R3-CRP (Homo sapiens, UniProt Q14671 828-1176, Q939P)
Outline: as §1

[13] = target: PUM1 PUF domain R3-YRC (Homo sapiens, UniProt Q14671 828-1176, C935Y;Q939C)
Outline: as §1

[14] = target: PUM1 PUF domain R5-HRG (Homo sapiens, UniProt Q14671 828-1176, C1007H;Q1011G)
Outline: as §1

[15] = target: PUM1 PUF domain R5-WHA (Homo sapiens, UniProt Q14671 828-1176, C1007W;R1008H;Q1011A)
Outline: as §1

[16] = target: PUM1 PUF domain R1-GVK (Homo sapiens, UniProt Q14671 828-1176, S863G;R864V;Q867K)
Outline: as §1

[17] = target: PUM1 PUF domain R5-EHR (Homo sapiens, UniProt Q14671 828-1176, C1007E;R1008H;Q1011R)
Outline: as §1

[18] = target: PUM1 PUF domain R4-ALS (Homo sapiens, UniProt Q14671 828-1176, N971A;H972L;Q975S)
Outline: as §1

[19] = target: PUM1 PUF domain R1-KKV (Homo sapiens, UniProt Q14671 828-1176, S863K;R864K;Q867V)
Outline: as §1

[20] = target: PUM1 PUF domain R5-VHM (Homo sapiens, UniProt Q14671 828-1176, C1007V;R1008H;Q1011M)
Outline: as §1

Q: Which binding signal [1] does the source give for “GGCUAGAACUAGUGGAUCCCCCGGCGCCCGGCGGCUCGAGCCCGGGUAAGUUUAAAUAGUCUGCAUGCCGCCGGGCGCCAUGCCUGCAGGUCGACUCUAGAAAACAUG” here?
A: 4.5 log2 enrichment (interaction score)

Q: How did the binding signal [1] turn out when “GGCUAGAACUAGUGGAUCCCCCGGCGCCCGGCGGCUCGAGCCCGGGUAAGUCUAAAUAGUCUGCAUGCCGCCGGGCGCCAUGCCUGCAGGUCGACUCUAGAAAACAUG” was run?
A: 3.19 log2 enrichment (interaction score)

Q: With “GGCUAGAACUAGUGGAUCCCCCGGCGCCCGGCGGCUCGAGCCCGGGUAAGUGUAAAUGGUCUGCAUGCCGCCGGGCGCCAUGCCUGCAGGUCGACUCUAGAAAACAUG” as the sequence, how does the binding signal [2] read?
A: 3.03 log2 enrichment (interaction score)

Q: Which results are given for “GGCUAGAACUAGUGGAUCCCCCGGCGCCCGGCGGCUCGAGCCCGGGUAAGUGUGAAUAGUCUGCAUGCCGCCGGGCGCCAUGCCUGCAGGUCGACUCUAGAAAACAUG”?
A: binding signal [3]: 2.35 log2 enrichment (interaction score); binding signal [4]: 3.84 log2 enrichment (interaction score)

Q: For “GGCUAGAACUAGUGGAUCCCCCGGCGCCCGGCGGCUCGAGCCCGGGUAAGUGUACAUAGUCUGCAUGCCGCCGGGCGCCAUGCCUGCAGGUCGACUCUAGAAAACAUG”, which binding signal [5] is on record?
A: 1.75 log2 enrichment (interaction score)

Q: Which results are given for “GGCUAGAACUAGUGGAUCCCCCGGCGCCCGGCGGCUCGAGCCCGGGUAAGUGUAUAUAGUCUGCAUGCCGCCGGGCGCCAUGCCUGCAGGUCGACUCUAGAAAACAUG”?
A: binding signal [6]: 3.22 log2 enrichment (interaction score); binding signal [5]: 3.09 log2 enrichment (interaction score)

Q: How did the binding signal [7] turn out when “GGCUAGAACUAGUGGAUCCCCCGGCGCCCGGCGGCUCGAGCCCGGGUAAGCGUAAAUAGUCUGCAUGCCGCCGGGCGCCAUGCCUGCAGGUCGACUCUAGAAAACAUG” was run?
A: 6.7 log2 enrichment (interaction score)

Q: Which binding signal [8] does the source give for “GGCUAGAACUAGUGGAUCCCCCGGCGCCCGGCGGCUCGAGCCCGGGUAAGUGCAAAUAGUCUGCAUGCCGCCGGGCGCCAUGCCUGCAGGUCGACUCUAGAAAACAUG” here?
A: 7.3 log2 enrichment (interaction score)

Q: For “GGCUAGAACUAGUGGAUCCCCCGGCGCCCGGCGGCUCGAGCCCGGGUAAGUGUAAUUAGUCUGCAUGCCGCCGGGCGCCAUGCCUGCAGGUCGACUCUAGAAAACAUG”, which binding signal [9] is on record?
A: 1.36 log2 enrichment (interaction score)

Q: What about the binding signal [10] of the same sequence?
A: 4.82 log2 enrichment (interaction score)

Q: And the binding signal [11]?
A: 1.02 log2 enrichment (interaction score)

Q: What about the binding signal [12] of the same sequence?
A: 1.1 log2 enrichment (interaction score)

Q: Which binding signal [9] does the source give for “GGCUAGAACUAGUGGAUCCCCCGGCGCCCGGCGGCUCGAGCCCGGGUAAGUGUAAGUAGUCUGCAUGCCGCCGGGCGCCAUGCCUGCAGGUCGACUCUAGAAAACAUG” here?
A: 4.37 log2 enrichment (interaction score)

Q: What about the binding signal [12] of the same sequence?
A: 1.62 log2 enrichment (interaction score)

Q: What about the binding signal [13] of the same sequence?
A: 4.22 log2 enrichment (interaction score)

Q: “GGCUAGAACUAGUGGAUCCCCCGGCGCCCGGCGGCUCGAGCCCGGGUAAGUGUCAAUAGUCUGCAUGCCGCCGGGCGCCAUGCCUGCAGGUCGACUCUAGAAAACAUG” was tested. Which binding signal [14] did it give?
A: 1.78 log2 enrichment (interaction score)

Q: And the binding signal [15]?
A: 3.04 log2 enrichment (interaction score)

Q: What about the binding signal [3] of the same sequence?
A: 5.29 log2 enrichment (interaction score)

Q: How did the binding signal [16] turn out when “GGCUAGAACUAGUGGAUCCCCCGGCGCCCGGCGGCUCGAGCCCGGGUAAGUGUAAAUUGUCUGCAUGCCGCCGGGCGCCAUGCCUGCAGGUCGACUCUAGAAAACAUG” was run?
A: 2 log2 enrichment (interaction score)

Q: Which results are given for “GGCUAGAACUAGUGGAUCCCCCGGCGCCCGGCGGCUCGAGCCCGGGUAAGUGUUAAUAGUCUGCAUGCCGCCGGGCGCCAUGCCUGCAGGUCGACUCUAGAAAACAUG”?
A: binding signal [14]: 3.89 log2 enrichment (interaction score); binding signal [3]: 4.93 log2 enrichment (interaction score)

Q: What does the source list for “GGCUAGAACUAGUGGAUCCCCCGGCGCCCGGCGGCUCGAGCCCGGGUAAGUGUAAAUCGUCUGCAUGCCGCCGGGCGCCAUGCCUGCAGGUCGACUCUAGAAAACAUG”?
A: binding signal [16]: 3.43 log2 enrichment (interaction score); binding signal [2]: 4.39 log2 enrichment (interaction score)

Q: With “GGCUAGAACUAGUGGAUCCCCCGGCGCCCGGCGGCUCGAGCCCGGGUAAGUGUAAAUAGUCUGCAUGCCGCCGGGCGCCAUGCCUGCAGGUCGACUCUAGAAAACAUG” as the sequence, how does the binding signal [17] read?
A: 3.38 log2 enrichment (interaction score)

Q: And the binding signal [18]?
A: 4.11 log2 enrichment (interaction score)

Q: And the binding signal [14]?
A: 0.26 log2 enrichment (interaction score)

Q: What about the binding signal [11] of the same sequence?
A: 2.54 log2 enrichment (interaction score)

Q: What about the binding signal [12] of the same sequence?
A: 4.84 log2 enrichment (interaction score)

Q: And the binding signal [8]?
A: 8.07 log2 enrichment (interaction score)

Q: And the binding signal [19]?
A: 2.4 log2 enrichment (interaction score)

Q: And the binding signal [20]?
A: 2.73 log2 enrichment (interaction score)

Q: What about the binding signal [15] of the same sequence?
A: 1.08 log2 enrichment (interaction score)

Q: And the binding signal [3]?
A: 1.83 log2 enrichment (interaction score)
